Laboratory results from PubChem BioAssay (Tox21).
Where “and” joins values, the source holds several entries; their conditions need not be identical. Equal entries are not always repeated. Where a structure was tested more than once in an assay, its records may differ in their call. Calls of active or inactive are those of the source. Entries that show only a call come without a potency. Unless noted, calls come from the whole dose curve; as a rule, active = well fitted curve in the direction sought with a large enough effect in the repeat runs; inconclusive = weak or mixed curves; inactive = no such curve, though single readings can be large; an effect the other way counts as inactive or inconclusive.

Columns and labels:
[1] = qHTS assay for identifying genotoxic compounds that show differential cytotoxicity against isogenic chicken DT40 cell lines with known DNA damage response pathways - wild type cell line (AID 743012); note: nearly all actives have a fitted effect of over 60% in size; note: potency is the fitted concentration of half-maximal effect
How it was run: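 Wild type DT40, 300 cells/well, ~0.5 h settle at 37 C/5% CO2; compounds in DMSO added by pintool; 40 h at 37 C/5% CO2; CellTiter-Glo, 30 min RT; luminescence.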

[2] = qHTS assay for identifying genotoxic compounds that show differential cytotoxicity against isogenic chicken DT40 cell lines with known DNA damage response pathways - Rev3 mutant cell line (AID 743014); note: nearly all actives have a fitted effect of over 55% in size; note: potency is the fitted concentration of half-maximal effect
[3] = qHTS assay for identifying genotoxic compounds that show differential cytotoxicity against isogenic chicken DT40 cell lines with known DNA damage response pathways - Rad54/Ku70 mutant cell line (AID 743015); note: nearly all actives have a fitted effect of over 60% in size; note: potency is the fitted concentration of half-maximal effect
[4] = qHTS assay to identify small molecule antagonists of the androgen receptor (AR) signaling pathway using the MDA cell line - cell viability counter screen (AID 743041; note: nearly all actives have a fitted effect of over 45% in size)
How it was run: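 R1881-driven MDA-kb2 AR-luc cells, 3,000/well, were dosed with library compounds for 16 h; cell health came from CellTiter-Fluor fluorescence in the reporter wells.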

[5] = qHTS assay to identify small molecule antagonists of the thyroid receptor (TR) signaling pathway - cell viability counter screen (AID 743064); note: nearly all actives have a fitted effect of over 50% in size; note: potency is the fitted concentration of half-maximal effect
How it was run: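 Counter screen for cytotoxicity: compound plus T3 (1 nM final) on GH3.TRE-Luc cells, 23.5 h at 37 °C, then fluorescence viability readout with CellTiter-Fluor.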

[6] = qHTS assay to identify small molecule antagonists of the thyroid receptor (TR) signaling pathway (AID 743065); note: nearly all actives have a fitted effect of over 55% in size; note: potency is the fitted concentration of half-maximal effect
How it was run: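 Antagonism measured as loss of luciferase signal in GH3 cells stably carrying a TRE-luciferase reporter, co-treated with compound and T3 (1 nM final) for 23.5 h at 37 C. Viability was read in the same well by CellTiter-Fluor.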

[7] = test system: thyroid hormone receptor (rat, GH3 cells); experiment: qHTS assay to identify small molecule agonists of the thyroid receptor (TR) signaling pathway (AID 743066; calls by dose curve)
[8] = biological target: Estrogen receptor (Homo sapiens) (UniProt P03372); experiment: qHTS assay to identify small molecule antagonists of the estrogen receptor alpha (ER-alpha) signaling pathway (AID 743069; active = well fitted curve in the direction sought with a large enough effect in the signal ratio in the repeat runs, not every such curve was filed as active; inconclusive = weak or mixed curves, or effect the other way; inactive = no such curve, though single readings can be large or run the other way; the % refers to the signal ratio)
How it was run: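 Compound effects are measured against 17beta-estradiol stimulation in HEK293 cells with a UAS-controlled beta-lactamase reporter for ER-alpha. Exposure lasts 18 hr at 37C; LiveBLAzer B/G FRET substrate follows for 2 hr at room temperature.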

[9] = biological target: Estrogen receptor (Homo sapiens) (UniProt P03372); experiment: qHTS assay to identify small molecule agonists of the estrogen receptor alpha (ER-alpha) signaling pathway (AID 743075; calls by dose curve; note: potency is the fitted concentration of half-maximal effect)
[10] = biological target: Estrogen receptor (Homo sapiens) (UniProt P03372); experiment: qHTS assay to identify small molecule agonists of the estrogen receptor alpha (ER-alpha) signaling pathway using the BG1 cell line (AID 743079); conditions: BG1Luc4E2 cells, ERE-luciferase agonist, 22 h; note: nearly all actives have a fitted effect of over 20% in size; note: potency is the fitted concentration of half-maximal effect
[11] = qHTS assay to identify small molecule antagonists of the estrogen receptor alpha (ER-alpha) signaling pathway using the BG1 cell line (AID 743080; calls by dose curve;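 note: BG1 cells stimulated with 17beta-estradiol alongside compound; nearly all actives have a fitted effect of over 25% in size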; note: potency is the fitted concentration of half-maximal effect)
How it was run: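 BG1-Luc-4E2 cells (endogenous full-length ER-alpha, 4xERE luciferase) hormone-starved 5 days in charcoal-stripped FBS, plated 4,000/well for 24 h, then compound plus 17beta-estradiol for 21.5 h at 37 C; ONE-Glo luminescence read.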

[12] = qHTS assay to identify small molecule antagonists of the estrogen receptor alpha (ER-alpha) signaling pathway using the BG1 cell line - cell viability counter screen (AID 743081);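 note: compound given together with 17beta-estradiol as the ER stimulus; nearly all actives have a fitted effect of over 45% in size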
Aromatase (Homo sapiens) = Aromatase (Homo sapiens) (UniProt P11511); experiment: qHTS assay to identify aromatase inhibitors (AID 743083); note: nearly all actives have a fitted effect of over 55% in size
[13] = qHTS assay to identify small molecule antagonists of the estrogen receptor alpha (ER-alpha) signaling pathway - cell viability counter screen (AID 743074; calls by dose curve;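 note: HEK293 cells carrying ER-alpha-UAS-bla reporter stimulated with 17beta-estradiol; nearly all actives have a fitted effect of over 45% in size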)
[14] = qHTS assay to identify small molecule antagonists of the androgen receptor (AR) signaling pathway - cell viability counter screen (AID 743033; note: nearly all actives have a fitted effect of over 45% in size)
[15] = biological target: Androgen receptor (Homo sapiens) (UniProt P10275); experiment: qHTS assay to identify small molecule agonists of the androgen receptor (AR) signaling pathway using the MDA cell line (AID 743040; note: nearly all actives have a fitted effect of over 20% in size)
How it was run: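 After a 5 h incubation at 37C and 0% CO2, MDA-kb2 reporter cells were dosed with compounds in DMSO and kept 16 h under the same conditions. Luciferase activity was then read as luminescence with ONE-Glo.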

[16] = biological target: Androgen receptor (Homo sapiens) (UniProt P10275); experiment: qHTS assay to identify small molecule antagonists of the androgen receptor (AR) signaling pathway (AID 743035; active = well fitted inhibition curve with a large enough effect in the signal ratio in the repeat runs, not every such curve was filed as active; inconclusive = weak or mixed curves, or effect the other way; inactive = no such curve, though single readings can be large or run the other way; the % refers to the signal ratio)
How it was run: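 Fluorescence from a beta-lactamase FRET substrate (LiveBLAzer B/G, 2 h, room temperature) measured inhibition of R1881-stimulated signaling in GeneBLAzer AR-UAS-bla HEK293 cells exposed to compound for 16 h at 37C.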

[17] = biological target: Androgen receptor (Homo sapiens) (UniProt P10275); experiment: qHTS assay to identify small molecule antagonists of the androgen receptor (AR) signaling pathway using the MDA cell line (AID 743042; note: nearly all actives have a fitted effect of over 55% in size)
How it was run: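 Antagonist mode: compounds plus R1881 agonist added to MDA-kb2 AR-luc cells, incubated 16 h at 37C. Luciferase reporter luminescence quantified, with multiplexed CellTiter-Fluor readout for cell viability.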

[18] = biological target: Androgen receptor (Homo sapiens) (UniProt P10275); experiment: qHTS assay to identify small molecule agonists of the androgen receptor (AR) signaling pathway (AID 743036; active = well fitted activation curve with a large enough effect in the signal ratio in the repeat runs, with a control signal flat, not every such curve was filed as active; inconclusive = weak or mixed curves, or effect the other way; inactive = no such curve, though single readings can be large or run the other way; the % refers to the signal ratio)
How it was run: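 In this Tox21 qHTS, 2,000 HEK293 AR-bla cells per well were incubated with compounds for 16 h at 37C and 5% CO2. Fluorescence intensity was recorded 2 h after adding LiveBLAzer B/G FRET substrate at room temperature.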

Chain of Estrogen receptor (Homo sapiens) (P03372 whole entry, looked up): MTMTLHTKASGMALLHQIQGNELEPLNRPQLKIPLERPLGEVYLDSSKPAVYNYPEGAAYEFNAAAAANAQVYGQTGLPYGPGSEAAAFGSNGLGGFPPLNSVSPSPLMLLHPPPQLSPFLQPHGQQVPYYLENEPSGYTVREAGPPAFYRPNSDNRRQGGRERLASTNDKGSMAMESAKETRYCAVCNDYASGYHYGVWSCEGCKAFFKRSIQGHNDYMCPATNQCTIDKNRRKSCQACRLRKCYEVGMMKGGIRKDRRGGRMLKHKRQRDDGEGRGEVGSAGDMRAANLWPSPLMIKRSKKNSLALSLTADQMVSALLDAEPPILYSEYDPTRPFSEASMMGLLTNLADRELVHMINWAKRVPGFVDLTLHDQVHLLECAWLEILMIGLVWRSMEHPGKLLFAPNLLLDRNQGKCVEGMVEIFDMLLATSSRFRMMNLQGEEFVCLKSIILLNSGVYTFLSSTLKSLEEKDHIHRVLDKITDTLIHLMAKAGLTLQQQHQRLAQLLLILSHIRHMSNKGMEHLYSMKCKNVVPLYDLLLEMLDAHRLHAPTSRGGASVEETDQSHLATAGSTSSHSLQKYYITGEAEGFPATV
Chain of Androgen receptor (Homo sapiens) (P10275 whole entry, looked up): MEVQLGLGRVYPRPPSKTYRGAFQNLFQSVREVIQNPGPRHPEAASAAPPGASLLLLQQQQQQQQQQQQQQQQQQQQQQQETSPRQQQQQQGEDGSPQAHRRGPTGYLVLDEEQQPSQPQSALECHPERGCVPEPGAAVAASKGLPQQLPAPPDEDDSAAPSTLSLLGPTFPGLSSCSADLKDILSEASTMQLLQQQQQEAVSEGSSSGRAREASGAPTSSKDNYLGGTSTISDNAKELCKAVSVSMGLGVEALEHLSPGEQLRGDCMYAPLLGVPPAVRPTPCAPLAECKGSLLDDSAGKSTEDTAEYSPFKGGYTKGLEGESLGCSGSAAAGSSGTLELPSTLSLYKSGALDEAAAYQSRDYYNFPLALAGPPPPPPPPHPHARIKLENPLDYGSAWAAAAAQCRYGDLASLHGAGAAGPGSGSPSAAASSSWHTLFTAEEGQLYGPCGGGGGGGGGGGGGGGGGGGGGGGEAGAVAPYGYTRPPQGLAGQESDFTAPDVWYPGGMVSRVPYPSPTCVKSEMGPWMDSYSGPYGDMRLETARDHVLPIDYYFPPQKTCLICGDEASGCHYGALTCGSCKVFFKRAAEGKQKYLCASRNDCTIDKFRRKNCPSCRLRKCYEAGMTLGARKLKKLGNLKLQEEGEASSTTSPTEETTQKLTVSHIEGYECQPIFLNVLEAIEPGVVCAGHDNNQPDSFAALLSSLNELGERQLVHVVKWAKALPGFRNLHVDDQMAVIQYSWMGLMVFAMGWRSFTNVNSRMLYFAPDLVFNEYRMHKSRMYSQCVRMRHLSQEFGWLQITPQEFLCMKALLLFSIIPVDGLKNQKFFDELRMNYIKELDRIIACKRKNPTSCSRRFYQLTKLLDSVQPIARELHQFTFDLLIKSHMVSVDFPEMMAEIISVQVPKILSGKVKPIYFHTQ
Chain of Aromatase (Homo sapiens) (P11511 whole entry, looked up): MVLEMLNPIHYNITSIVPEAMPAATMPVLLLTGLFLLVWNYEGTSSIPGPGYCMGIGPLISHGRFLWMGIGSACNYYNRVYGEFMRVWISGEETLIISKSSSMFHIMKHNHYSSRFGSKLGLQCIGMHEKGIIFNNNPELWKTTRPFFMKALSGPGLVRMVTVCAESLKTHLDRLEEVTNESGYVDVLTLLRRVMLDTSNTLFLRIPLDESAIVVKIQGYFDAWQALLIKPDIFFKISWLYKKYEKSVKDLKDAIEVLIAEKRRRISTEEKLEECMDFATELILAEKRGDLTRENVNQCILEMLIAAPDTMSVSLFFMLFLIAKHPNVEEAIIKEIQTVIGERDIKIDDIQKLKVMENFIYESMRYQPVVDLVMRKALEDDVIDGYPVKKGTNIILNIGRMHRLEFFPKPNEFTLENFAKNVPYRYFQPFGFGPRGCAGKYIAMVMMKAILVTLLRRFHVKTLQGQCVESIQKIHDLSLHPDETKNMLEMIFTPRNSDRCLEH

O=C1OC(=O)C2C1C1(Cl)C(Cl)=C(Cl)C2(Cl)C1(Cl)Cl (configuration not stated)
Potency [1]: inactive
Potency [2]: inactive
Potency [3]: inactive
Potency [4]: inactive
Potency [5]: inactive
Potency [6]: inactive
Potency [7]: inactive
Potency [8]: inactive
Potency [9]: inactive
activation ([10]; at 95 µM (top of the series)): -12.2% (inactive)
Potency [11]: inactive
Potency [12]: inactive
Potency (Aromatase (Homo sapiens)): inactive

Nc1cc2c3c(c1)C(c1ccccc1)=N[C@@H](NC(=O)c1cccnc1)C(=O)N3CC2
Potency [1]: inactive
Potency [2]: inactive
Potency [3]: inactive
Potency [4]: inactive
Potency [5]: inactive
Potency [7]: inactive
Potency [8]: inactive
outcome [13]: inactive
Potency [9]: inactive
activation ([10]; at 70.3 µM (top of the series)): -22.1% (inactive)
Potency [12]: inactive
Potency (Aromatase (Homo sapiens)): inactive

CCC1(c2ccccc2)C(=O)N=C(O)NC1=O (configuration not stated)
Potency [1]: inactive
Potency [2]: inactive
Potency [14]: inactive
Potency [4]: inactive
Potency [5]: inactive
Potency [8]: inactive
outcome [13]: inactive
Potency [9]: inactive
activation ([10]; at 70.3 µM (top of the series)): -3.61% (inactive)
Potency [11]: inactive
Potency [12]: inactive
Potency (Aromatase (Homo sapiens)): inactive

CC(Oc1ccc(Oc2ncc(C(F)(F)F)cc2Cl)cc1)C(=O)O (configuration not stated)
Potency [2]: 68.6 µM (active)
Potency [3]: 61.1 µM (active)
Potency [15]: inactive
Potency [5]: inactive
Potency [7]: inactive
outcome [13]: inactive
Potency [9]: inactive
Potency [11]: inactive
Potency [12]: inactive

CCCCN(CCCCO)N=O
Potency [1]: inactive
Potency [2]: inactive
Potency [14]: inactive
Potency [4]: inactive
Potency [5]: inactive
Potency [6]: inactive
Potency [7]: inactive
Potency [8]: inactive
outcome [13]: inactive
Potency [9]: inactive
activation ([10]; at 70.3 µM (top of the series)): -3.24% (inactive)
Potency [11]: inactive
Potency [12]: inactive
Potency (Aromatase (Homo sapiens)): inactive

OC(c1ccccc1)(c1ccccc1)C1CCNCC1
Potency [1]: 11.4 µM (active)
Potency [2]: inactive
Potency [14]: inactive
Potency [4]: inactive
Potency [7]: inactive
outcome [13]: inactive
Potency [12]: inactive
Potency (Aromatase (Homo sapiens)): inactive

CN1C[C@@H](NS(=O)(=O)N(C)C)C[C@@H]2c3cccc4c3c(cn4C)C[C@H]21
Potency [1]: 21.1 µM (active)
Potency [14]: inactive
Potency [4]: inactive
Potency [6]: inactive
Potency [7]: inactive
outcome [13]: inactive
Potency [12]: inactive

N#Cc1c(Cl)cccc1Cl
Potency [1]: inactive
Potency [2]: inactive
Potency [3]: inactive
Potency [4]: inactive
Potency [6]: inactive
Potency [7]: inactive
Potency [8]: inactive
outcome [13]: inactive
Potency [9]: inactive
activation ([10]; at 70.3 µM (top of the series)): -1.9% (inactive)
Potency [11]: inactive
Potency [12]: inactive
Potency (Aromatase (Homo sapiens)): inactive

Cc1nc(N)nc(N)n1
Potency [1]: inactive
Potency [2]: inactive
Potency [14]: inactive
Potency [16]: inactive
Potency [4]: inactive
outcome [17]: inactive
Potency [5]: inactive
Potency [7]: inactive
Potency [8]: inactive
outcome [13]: inactive
Potency [9]: inactive
activation ([10]; at 95 µM (top of the series)): 2.81% (inactive)
Potency [11]: inactive
Potency [12]: inactive
Potency (Aromatase (Homo sapiens)): inactive

CCOP(=S)(OCC)SCSP(=S)(OCC)OCC
Potency [1]: 54.5 µM (active)
Potency [2]: 61.1 µM (active)
Potency [14]: inactive
Potency [4]: inactive
Potency [5]: inactive
Potency [7]: inactive
Potency [8]: inactive
outcome [13]: inactive
Potency [9]: inactive
Potency [10]: 38.6 µM (active)
Potency [11]: inactive
Potency [12]: inactive
Potency (Aromatase (Homo sapiens)): inactive

CCN(CC)C(=O)[C@@H]1C=C2c3cccc4[nH]cc(c34)C[C@H]2N(C)C1
Potency [1]: 8.98 µM (active) and 10.6 µM (active)
Potency [2]: 101 µM (active) and 23.7 µM (active)
Potency [14]: inactive
Potency [4]: inactive
Potency [5]: inactive
Potency [7]: inactive
outcome [13]: inactive
Potency [9]: inactive and 8.49 µM [inconclusive] (active)
Potency [10]: 0.944 µM (active)
activation ([10]; at 260 µM (top of the series)): -12% (inactive)
Potency [11]: inactive
Potency (Aromatase (Homo sapiens)): inactive

O=[N+]([O-])c1cccc2cccnc12
Potency [4]: inactive
Potency [5]: inactive
Potency [7]: inactive
Potency [8]: inactive
outcome [13]: inactive
Potency [9]: inactive
activation ([10]; at 95 µM (top of the series)): -10.4% (inactive)
Potency [11]: inactive
Potency [12]: inactive
Potency (Aromatase (Homo sapiens)): inactive

CC(C=O)Cc1ccc2c(c1)OCO2 (configuration not stated)
Potency [1]: inactive
Potency [3]: inactive
Potency [14]: inactive
Potency [4]: inactive
Potency [5]: inactive
Potency [6]: inactive
Potency [7]: inactive
outcome [13]: inactive
Potency [12]: inactive
Potency (Aromatase (Homo sapiens)): inactive

[Cl][Sn]([Cl])([Cl])[Cl]
Potency [1]: inactive
Potency [2]: inactive
Potency [3]: inactive
Potency [4]: inactive
Potency [5]: inactive
Potency [6]: inactive
Potency [7]: inactive
Potency [8]: inactive
outcome [13]: inactive
Potency [9]: inactive
activation ([10]; at 95 µM (top of the series)): -3.53% (inactive)
Potency [11]: inactive
Potency [12]: inactive
Potency (Aromatase (Homo sapiens)): inactive

Cc1coc2c1CCC(C)C2 (configuration not stated)
Potency [1]: inactive
Potency [2]: inactive
Potency [14]: inactive
Potency [4]: inactive
Potency [5]: inactive
Potency [7]: inactive
Potency [8]: inactive
outcome [13]: inactive
Potency [9]: inactive
Potency [11]: inactive
Potency [12]: inactive
Potency (Aromatase (Homo sapiens)): inactive

CC(C)NCC(O)c1ccc(N)c(C#N)c1 (configuration not stated)
Potency [1]: inactive
Potency [2]: inactive
Potency [14]: inactive
Potency [4]: inactive
Potency [5]: inactive
Potency [6]: inactive
Potency [7]: inactive
Potency [8]: inactive
outcome [13]: inactive
Potency [9]: inactive
activation ([10]; at 70.3 µM (top of the series)): -15.4% (inactive)
Potency [11]: inactive
Potency [12]: inactive
Potency (Aromatase (Homo sapiens)): inactive

CCN(CC)C(C)C(=O)c1ccccc1 (configuration not stated)
Potency [1]: inactive
Potency [2]: inactive
Potency [14]: inactive
Potency [16]: inactive
outcome [18]: inactive
Potency [15]: inactive
Potency [4]: inactive
outcome [17]: inactive
Potency [5]: inactive
Potency [6]: inactive
Potency [7]: inactive
Potency [8]: inactive
outcome [13]: inactive
Potency [9]: inactive
activation ([10]; at 70.3 µM (top of the series)): 0.375% (inactive)
Potency [11]: inactive
Potency [12]: inactive
Potency (Aromatase (Homo sapiens)): inactive

O=[N+]([O-])c1ccc2c3c(cccc13)CC2
Potency [1]: inactive
Potency [2]: 19.3 µM (active)
Potency [14]: inactive
Potency [4]: inactive
Potency [5]: inactive
Potency [6]: inactive
Potency [7]: inactive
outcome [13]: inactive
Potency [9]: inactive
activation ([10]; at 70.3 µM (top of the series)): -4.67% (inactive)
Potency [11]: inactive
Potency [12]: inactive
Potency (Aromatase (Homo sapiens)): inactive

CSc1nc(N=[N+]=[N-])nc(NC(C)C)n1
Potency [2]: 61.1 µM (active)
Potency [14]: inactive
Potency [4]: inactive
Potency [5]: inactive
Potency [6]: inactive
Potency [7]: inactive
Potency [8]: inactive
outcome [13]: inactive
Potency [9]: inactive
activation ([10]; at 70.3 µM (top of the series)): 2.14% (inactive)
Potency [11]: inactive
Potency [12]: inactive
Potency (Aromatase (Homo sapiens)): inactive

C=CCC1=C(C)[C@@H](OC(=O)[C@@H]2[C@@H](C=C(C)C)C2(C)C)CC1=O
Potency [1]: 15.4 µM (active)
Potency [2]: 24.3 µM (active)
Potency [3]: 15.4 µM (active)
Potency [14]: inactive
Potency [5]: 61.1 µM (active)
Potency [6]: 61.1 µM (active)
outcome [13]: inactive
Potency [9]: inactive
Potency [11]: 54.5 µM (active)
Potency [12]: inactive
